Our source for the growth values is PubChem BioAssay (NCI).

Among the test systems are SK-MEL-2 melanoma; EKVX NSCLC; SN12C renal; UO-31 renal; TK-10 renal; ACHN renal; CAKI-1 renal; A498 renal; CCRF-CEM leukemia; MOLT-4 leukemia; RPMI-8226 leukemia; OVCAR-8 ovarian; OVCAR-5 ovarian; OVCAR-4 ovarian; SK-OV-3 ovarian; IGROV1 ovarian; OVCAR-3 ovarian; HS 578T breast; NCI/ADR-RES ovarian.
What all share (experiment): NCI-60 one-dose screen, 48 h (100 = growth as untreated, 0 = no growth, -100 = all killed)
Holding throughout (details): 10 µM unless noted

This is part of a sample that, as a whole, favours compounds with a hit. Of some 83,000 tested, about 20% had one in any assay.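 Step 1: grow cells in 96-well plates. Step 2: add test compound at a single concentration. Step 3: incubate 48 h. Step 4: record percent growth.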 Unmarked numbers belong to inactive results. The source made the active and inactive calls. The calls were made as follows: active = growth percent below 10; inactive = the rest.

On to `COc1ccc(-c2[nH]c(=S)n(C(CC3(C)NCC(=O)N3n3c(-c4ccccc4)cc(C)nc3=S)c3ccc(OC)cc3)c(=O)c2Br)cc1` (configuration not stated), for which the growth was 73.5% in the assay on SK-MEL-2 melanoma; 60.5% with EKVX NSCLC; 65.5% in the assay with SN12C renal; 38.6% with UO-31 renal; 63.5% in the assay with TK-10 renal; 67.5% with ACHN renal. In addition, the growth is 31.4% in the assay with CAKI-1 renal; -10.4% (active) with A498 renal; 57.5% in the assay with CCRF-CEM leukemia; 54.6% in the assay on MOLT-4 leukemia; -7.13% (active) in the assay on RPMI-8226 leukemia; 71.2% with OVCAR-8 ovarian. Further, the growth in the assay with OVCAR-5 ovarian was 83.4%; in the assay on OVCAR-4 ovarian, 54.9%; in the assay on SK-OV-3 ovarian it was 62.4%; with IGROV1 ovarian, 50.6%; with OVCAR-3 ovarian, 67.5%; in the assay on HS 578T breast, 40.7%. The growth with NCI/ADR-RES ovarian was 80.3%.

Consider `Cc1ccc(S(=O)(=O)N/N=C\c2cc(Cl)ccc2O)cc1`, for which the growth was 99.7% in the assay with SK-MEL-2 melanoma; 113% with EKVX NSCLC; 101% with SN12C renal; 83.7% with UO-31 renal; 88.4% with TK-10 renal; 75.4% in the assay on ACHN renal. In addition, the growth in the assay with CAKI-1 renal is 73.9%; in the assay on A498 renal, 86.7%; with CCRF-CEM leukemia, 74%; in the assay on MOLT-4 leukemia, 98.1%; in the assay with RPMI-8226 leukemia, 82.3%; with OVCAR-8 ovarian it was 91.2%. Also, the growth in the assay with OVCAR-5 ovarian is 82%; in the assay with OVCAR-4 ovarian it was 102%; with SK-OV-3 ovarian, 63.3%; in the assay with IGROV1 ovarian, 51%; in the assay on OVCAR-3 ovarian it was 115%; in the assay with HS 578T breast, 91.3%. The growth in the assay with NCI/ADR-RES ovarian is 71%.

As for `COc1cc(/C=C2\C(=O)ON=C2C)cc(OC)c1OC`, the growth in the assay with SK-MEL-2 melanoma is 113%; in the assay with EKVX NSCLC, 97.8%; in the assay on SN12C renal, 98.3%; with UO-31 renal, 80.3%; with TK-10 renal, 104%; in the assay with ACHN renal, 96.9%. In addition, the growth was 91.5% in the assay on CAKI-1 renal; 65% with A498 renal; 92.8% with CCRF-CEM leukemia; 102% in the assay with MOLT-4 leukemia; 95.9% in the assay with RPMI-8226 leukemia; 99.7% in the assay with OVCAR-8 ovarian. Further, the growth in the assay with OVCAR-5 ovarian is 99.3%; with OVCAR-4 ovarian, 104%; in the assay with SK-OV-3 ovarian, 98.9%; in the assay with IGROV1 ovarian, 101%; with OVCAR-3 ovarian it was 101%; with HS 578T breast, 92%. Besides, in the assay on NCI/ADR-RES ovarian, the growth is 100%.

For the molecule `O=c1[nH][n+](-c2ccc(Cl)cc2)no1`, the growth with SK-MEL-2 melanoma was 75.4%; with EKVX NSCLC, 60.6%; in the assay with SN12C renal, 73.5%; in the assay on UO-31 renal it was 27%; in the assay with TK-10 renal it was 70.8%; in the assay with ACHN renal, 40.7%. In addition, the growth in the assay on CAKI-1 renal was 18.5%; in the assay on A498 renal, 82.6%; in the assay on CCRF-CEM leukemia, 55.3%; with MOLT-4 leukemia, 44.4%; in the assay on RPMI-8226 leukemia it was 79.2%; in the assay on OVCAR-8 ovarian it was 69.9%. Further, the growth with OVCAR-5 ovarian is 77%; in the assay on OVCAR-4 ovarian, 83.5%; in the assay on SK-OV-3 ovarian it was 86.8%; in the assay on IGROV1 ovarian, 70.5%; with OVCAR-3 ovarian, 86.8%; with HS 578T breast, 98.5%. The growth in the assay with NCI/ADR-RES ovarian was 79.9%.

As to `COc1cccc(-c2nc3sccn3c2/C=C/C(=O)c2ccc(C(F)(F)F)cc2)c1`, the growth was 79.1% in the assay on SK-MEL-2 melanoma; 94.2% in the assay on EKVX NSCLC; 76.7% in the assay on SN12C renal; 56.3% in the assay on UO-31 renal; 89.7% with TK-10 renal; 94.7% with ACHN renal. The growth with CAKI-1 renal was 84.7%; in the assay with A498 renal, 52.7%; in the assay with CCRF-CEM leukemia, 66.8%; in the assay with MOLT-4 leukemia it was 48.5%; in the assay on RPMI-8226 leukemia, 46.5%; in the assay with OVCAR-8 ovarian, 81.1%. For the same molecule, the growth is 92.5% with OVCAR-5 ovarian; 92.9% in the assay with OVCAR-4 ovarian; 77.3% in the assay on SK-OV-3 ovarian; 92.8% in the assay on IGROV1 ovarian; 78.9% in the assay with OVCAR-3 ovarian; 80% with HS 578T breast. Moreover, the growth with NCI/ADR-RES ovarian is 89.8%.

Turning to `CCCCC1CCCCN1C(=O)OCC` (configuration not stated), the growth is 101% in the assay on SK-MEL-2 melanoma; 122% with EKVX NSCLC; 103% in the assay on SN12C renal; 88.7% in the assay with UO-31 renal; 92.7% in the assay with TK-10 renal; 103% in the assay with ACHN renal. Also, the growth in the assay on CAKI-1 renal was 101%; in the assay with A498 renal it was 102%; in the assay with CCRF-CEM leukemia, 108%; in the assay on MOLT-4 leukemia, 115%; in the assay with RPMI-8226 leukemia, 118%; with OVCAR-8 ovarian, 106%. Further, the growth was 98.4% in the assay on OVCAR-5 ovarian; 112% with OVCAR-4 ovarian; 99.1% with SK-OV-3 ovarian; 112% in the assay on IGROV1 ovarian; 112% in the assay with OVCAR-3 ovarian; 116% with HS 578T breast. The growth with NCI/ADR-RES ovarian is 113%.

With `C[C@H]1[C@H]2[C@H]3CC[C@@H]4[C@@]5(C)C/C(=C/c6cccnc6)C(=O)C(C)(C)[C@@H]5CC[C@@]4(C)[C@]3(C)CC[C@]23CO[C@]1(C)[C@@H](C(=O)/C=C\c1cccnc1)C3`, the growth was -25.5% (active) with SK-MEL-2 melanoma; -1.58% (active) in the assay on EKVX NSCLC; -17.7% (active) in the assay on SN12C renal; -97.3% (active) in the assay with UO-31 renal; -14.5% (active) in the assay with TK-10 renal; -22.2% (active) with ACHN renal. In addition, the growth was 9.32% (active) in the assay on CAKI-1 renal; -59.1% (active) with A498 renal; 17.9% in the assay with CCRF-CEM leukemia; 16.7% in the assay with MOLT-4 leukemia; 5.06% (active) with RPMI-8226 leukemia; -13.6% (active) with OVCAR-8 ovarian. In addition, the growth with OVCAR-5 ovarian was -4% (active); with OVCAR-4 ovarian, 18.6%; in the assay with SK-OV-3 ovarian it was 58.9%; with IGROV1 ovarian, 1.25% (active); in the assay with OVCAR-3 ovarian it was -43.7% (active); in the assay with HS 578T breast, 11.2%. The growth in the assay with NCI/ADR-RES ovarian is 2.97% (active).

Turning to `COc1cccc(-c2nc3sccn3c2-c2ccnc(NCCNS(=O)(=O)c3cccc(Cl)c3)c2)c1`, the growth was 51.8% with SK-MEL-2 melanoma; 45.8% in the assay with EKVX NSCLC; 36.3% in the assay with SN12C renal; 12.9% in the assay with UO-31 renal; 59.7% in the assay with TK-10 renal; 30.5% in the assay on ACHN renal. Besides, the growth was 25.9% in the assay on CAKI-1 renal; 44.1% with A498 renal; 24% with CCRF-CEM leukemia; 30.4% in the assay on MOLT-4 leukemia; -4.85% (active) in the assay with RPMI-8226 leukemia; 21.4% in the assay with OVCAR-8 ovarian. For the same molecule, the growth with OVCAR-5 ovarian is 89.6%; with OVCAR-4 ovarian, 34%; in the assay on SK-OV-3 ovarian it was 65.6%; in the assay on IGROV1 ovarian, 41.8%; in the assay on OVCAR-3 ovarian it was 48.2%; with HS 578T breast, 38.6%. Further, the growth in the assay on NCI/ADR-RES ovarian was 22.7%.
